Records with an inconclusive call do not appear. Activity calls are given as the source filed them.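 Rule for the calls, unless noted: active = percent response above 42, roughly 3 SD of non-fluorescent test compounds; inactive = the rest.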

From PubChem BioAssay come the findings set out here.

Test [1] is described as follows: yeast TOR pathway RPL19A-GFP modulators, primary screen, cell-based, S. cerevisiae, multiplex flow cytometry (AID 1862; in the data active = percent of DMSO control GFP below about 86%;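 note: lower values mimic rapamycin by blocking the RPL19A rise seen in DMSO cells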). Conditions: S. cerevisiae RPL19A-GFP strain, flow cytometry fluorescence, 3 h; at 10 µM; stronger effect = lower value.
A short description of test [2]: modulators of MEP2-GFP levels in yeast, primary screen, S. cerevisiae, multiplex flow cytometry (AID 1867;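 active = GFP response, as percent of the DMSO control, above the screen-wide mean plus 3 SD, about 139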;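 note: median GFP channel fluorescence of barcode-gated MEP2-GFP cells measured by flow cytometry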). Conditions: S. cerevisiae MEP2-GFP strain, 3 h, at 10 µM, stronger effect = higher value, 100% means same as DMSO wells. In general terms: In flow cytometry, cells or beads pass a laser one at a time.
Test [3] can be described thus: modulators of CIT2-GFP expression in yeast, primary screen, S. cerevisiae, GFP fusion, multiplex flow cytometry (AID 1870;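 active = percent response above a set limit, the screen-wide mean plus 3 SD, cut at about 130% in these data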;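 note: barcoded CIT2-GFP strain pooled with four other GFP strains with rapamycin as positive control; median GFP fluorescence per well over plate mean of DMSO wells so 100% = DMSO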). The following applies: 3 h, at 10 µM, stronger effect = higher value.
Test [4] can be described thus: modulators of LAP4-GFP expression in yeast, primary screen, S. cerevisiae, multiplex flow cytometry (AID 1873;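 active = GFP signal, as percent of the solvent control, above the screen mean plus 3 SD, about 149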). The following applies: 3 h, at 10 µM, stronger effect = higher value.
The nature of test [5]: modulators of AGP1-GFP expression in yeast TOR pathway, primary screen, cell-based, multiplex flow cytometry, S. cerevisiae (AID 1887;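 active = GFP signal above the screen-wide mean plus 3 SD, that is over about 124.5% of the solvent control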;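 note: AGP1-GFP fusion strain of S. cerevisiae within a five-strain barcoded multiplex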). The following applies: 3 h, at 10 µM, stronger effect = higher value.
Test [6] in a line: inhibitors of CD8+ T cell-vesicle binding, pilot screen, LFA-1/ICAM-1 modulator project, MLPCN validation set, flow cytometry (AID 2523;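 active = response below a set limit, under 55% cells CD8-positive and vesicle-bound, and CD8 cells' 90th-percentile brightness under 279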;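 for vesicle binding response: mean PE anti-B7-1 fluorescence of CD8+ cells relative to row control; 100% = QL9-loaded vesicles with DMSO vehicle in the same plate row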). Conditions: 2C mouse CD8+ T cells, at 7 µM, stronger effect = lower value; double positive events: measured here: CD8+/vesicle+ event percentage.
In test [7] the target is Integrin beta-1 (Homo sapiens) + Integrin alpha-4 (Homo sapiens) (UniProt P13612+P05556). Description: inhibition of HUTS-21 binding to VLA-4, pilot screen, VLA-4 allosteric modulator project, U937 cells, HUTS-21 mAb, flow cytometry, validation set (AID 2674;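 active = inhibition above 50%, about 3 SD of the validation set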;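 note: antibody binding induced by the VLA-4 ligand LDV present at three times its Kd; 0% = LDV ligand with antibody and no compound and 100% = antibody without LDV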). The following applies: HUTS-21 LIBS mAb binding, at 6.7 µM, stronger effect = higher value, binding induced by LDV ligand.
The nature of test [8]: superoxide lowering in aged yeast cells, pilot screen, validation compound set (AID 2706;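 active = superoxide response below 65% of plate, a cut near 3 SD across the whole screen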;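 note: yeast exposed to compound for one week at 30 degrees C before staining; 100% = mean of all compound wells on the same plate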). Conditions: S. cerevisiae aging, superoxide DHE fluorescence; at 10 µM; stronger effect = lower value.
The target of test [9] is Beta-adrenergic receptor kinase 1 (Homo sapiens) (UniProt P25098). The test is described as follows: GRK2 binders displacing RNA aptamer, biochemical, validation, human GRK2, bead flow cytometry (AID 488806;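 active = aptamer binding inhibition above 30%, about 3 SD of noise from non-fluorescent compounds; inactive = inhibition at or below 30%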). The following applies: bead-bound GRK2, FAM-aptamer displacement, at 10 µM, stronger effect = higher value.
For test [10], the target named is Beta-2 adrenergic receptor (Homo sapiens) (UniProt P07550). Description: beta2AR agonists driving receptor internalization, pilot screen, cell-based, FAP fluorogen, flow cytometry, validation set (AID 504459).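 Note: agonist-driven loss of surface beta2AR via internalization measured by FAP dye flow cytometry.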 The following applies: Am2.2-beta2AR cells, FAP surface receptor flow cytometry; at 10 µM; stronger effect = higher value.
For test [11], the target named is AP-2 complex subunit beta (Homo sapiens) (UniProt P63010). Description: inhibitors of arrestin peptide binding to AP2, pilot screen, biochemical, validation set, GST-AP2 beads, flow cytometry (AID 504541;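 active = inhibition above 54%, about 3 SD of non-fluorescent compounds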;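 note: AP2 carries R879A mutation and is captured from E. coli lysate; bead-bound FITC arrestin peptide fluorescence measuring arrestin peptide binding to AP2; 0% = DMSO wells and 100% = excess unlabeled arrestin peptide control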). Conditions: FITC arrestin peptide, at 10 µM, stronger effect = higher value, AP2 beta2 appendage fragment, R879A mutant.
Test [12] can be described thus: yeast V-ATPase proton transport modulators, S. cerevisiae, pHLuorin, HTS validation (AID 504600; in the data active = response above about 15%;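 note: plate controls were DMSO for no effect and reference compound for full effect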). The following applies: S. cerevisiae pHLuorin cytosolic pH, at 10 µM, stronger effect = higher value.
The test system of test [13] is anti-desmoglein-3 scFv antibody binding to human DSG3. The test is described as follows: inhibitors of anti-DSG3 scFv binding to DSG3, pilot screen, biochemical, validation compound set, bead-based, flow cytometry (AID 588368;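 active = binding below the plate cutoff, the plate median minus 3 SD, with a reading above zero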;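 note: signal is the median channel fluorescence of bead-bound GFP antibody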). The following applies: Protein G beads, DSG3-Fc, scFv-GFP binding, at 10 µM, stronger effect = lower value.
Test [14] is described as follows: inhibitors of fungal efflux pumps CDR1, CDR2, MDR1, pilot screen, validation compound set, multiplex, phenotypic (AID 588506;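 active = efflux inhibition above 0.42, the validation set average plus 4 SD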;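 note: Nile Red retained in cells so higher fluorescence means more efflux inhibition; 0 = negative control wells and 1 = enniatin B 25 µM full block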). The following applies: S. cerevisiae pump-expressing triplex, Nile Red efflux flow cytometry; at 10 µM; stronger effect = higher value; the pumps come from Candida albicans.
The target in test [15] is ATP-binding cassette sub-family B member 6 (Homo sapiens) (UniProt Q9NP58). The test is described as follows: ABCB6 transporter inhibitors, pilot screen, K562-ABCB6 cells, flow cytometry, validation set (AID 588550;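 active = inhibition above the screen-wide mean plus 3 SD, about 51%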;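 note: 0% = DMSO wells and 100% = benzethonium chloride 70 µM positive control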). Conditions: K562-ABCB6 porphyrin accumulation, 1 h, at 10 µM, stronger effect = higher value.
A short description of test [16]: promoters of myeloid differentiation in arrested cells, primary screen, cell-based, GFP/MAC1 double positive, flow cytometry, validation set (AID 588685;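 active = differentiation response of at least 50%, scaled between solvent and reference control, from cells with both markers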;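 note: compound exposure lasts four days before antibody staining and flow analysis; 0% = DMSO wells and 100% = 5 µM fulvestrant positive control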). Conditions: ER-HoxA9 marrow cells, stronger effect = higher value, normalized: vehicle 0, fulvestrant 100.

Sequence of Beta-adrenergic receptor kinase 1 (Homo sapiens) (P25098 whole entry, looked up): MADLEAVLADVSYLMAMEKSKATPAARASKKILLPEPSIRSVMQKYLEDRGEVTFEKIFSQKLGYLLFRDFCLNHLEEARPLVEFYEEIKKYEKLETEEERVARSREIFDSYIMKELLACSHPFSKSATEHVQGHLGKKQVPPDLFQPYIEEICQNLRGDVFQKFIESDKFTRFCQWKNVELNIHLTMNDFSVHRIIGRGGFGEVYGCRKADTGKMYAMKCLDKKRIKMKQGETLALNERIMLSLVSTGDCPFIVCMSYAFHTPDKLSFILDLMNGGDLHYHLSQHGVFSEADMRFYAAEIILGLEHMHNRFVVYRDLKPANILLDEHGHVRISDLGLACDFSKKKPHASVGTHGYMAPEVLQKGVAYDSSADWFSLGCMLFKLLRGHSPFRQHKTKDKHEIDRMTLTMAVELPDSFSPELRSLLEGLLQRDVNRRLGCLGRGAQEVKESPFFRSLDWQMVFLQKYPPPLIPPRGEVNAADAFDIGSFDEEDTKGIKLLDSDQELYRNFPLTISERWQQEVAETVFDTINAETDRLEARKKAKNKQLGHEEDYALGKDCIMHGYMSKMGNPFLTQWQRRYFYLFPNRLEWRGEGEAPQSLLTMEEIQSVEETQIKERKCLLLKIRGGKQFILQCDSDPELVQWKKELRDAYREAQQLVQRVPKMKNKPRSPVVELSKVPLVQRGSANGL
Sequence of ATP-binding cassette sub-family B member 6 (Homo sapiens) (Q9NP58 whole entry, looked up): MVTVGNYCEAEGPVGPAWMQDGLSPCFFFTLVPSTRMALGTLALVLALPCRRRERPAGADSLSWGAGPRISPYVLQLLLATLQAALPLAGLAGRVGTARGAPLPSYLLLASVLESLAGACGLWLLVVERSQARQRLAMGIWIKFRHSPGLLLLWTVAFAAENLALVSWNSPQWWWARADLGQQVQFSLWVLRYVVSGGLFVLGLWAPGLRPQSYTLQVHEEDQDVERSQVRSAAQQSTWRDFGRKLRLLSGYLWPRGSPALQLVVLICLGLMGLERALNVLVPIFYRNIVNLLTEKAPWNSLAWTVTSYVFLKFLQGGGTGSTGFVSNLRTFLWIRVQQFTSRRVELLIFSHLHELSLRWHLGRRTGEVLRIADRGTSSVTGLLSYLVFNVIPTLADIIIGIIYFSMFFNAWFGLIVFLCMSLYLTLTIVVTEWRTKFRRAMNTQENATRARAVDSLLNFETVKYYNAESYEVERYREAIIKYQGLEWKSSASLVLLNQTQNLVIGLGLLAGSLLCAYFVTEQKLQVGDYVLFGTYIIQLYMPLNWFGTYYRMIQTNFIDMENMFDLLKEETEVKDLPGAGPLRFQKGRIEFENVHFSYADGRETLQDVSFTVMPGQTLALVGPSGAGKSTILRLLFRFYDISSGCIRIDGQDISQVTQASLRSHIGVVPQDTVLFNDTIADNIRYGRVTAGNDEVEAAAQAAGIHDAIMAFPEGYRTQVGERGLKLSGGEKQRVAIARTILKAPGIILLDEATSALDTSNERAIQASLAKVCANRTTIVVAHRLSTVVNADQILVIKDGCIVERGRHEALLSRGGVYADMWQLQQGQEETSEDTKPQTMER
Sequence of Integrin beta-1 (Homo sapiens) + Integrin alpha-4 (Homo sapiens) (P05556 whole entry, looked up): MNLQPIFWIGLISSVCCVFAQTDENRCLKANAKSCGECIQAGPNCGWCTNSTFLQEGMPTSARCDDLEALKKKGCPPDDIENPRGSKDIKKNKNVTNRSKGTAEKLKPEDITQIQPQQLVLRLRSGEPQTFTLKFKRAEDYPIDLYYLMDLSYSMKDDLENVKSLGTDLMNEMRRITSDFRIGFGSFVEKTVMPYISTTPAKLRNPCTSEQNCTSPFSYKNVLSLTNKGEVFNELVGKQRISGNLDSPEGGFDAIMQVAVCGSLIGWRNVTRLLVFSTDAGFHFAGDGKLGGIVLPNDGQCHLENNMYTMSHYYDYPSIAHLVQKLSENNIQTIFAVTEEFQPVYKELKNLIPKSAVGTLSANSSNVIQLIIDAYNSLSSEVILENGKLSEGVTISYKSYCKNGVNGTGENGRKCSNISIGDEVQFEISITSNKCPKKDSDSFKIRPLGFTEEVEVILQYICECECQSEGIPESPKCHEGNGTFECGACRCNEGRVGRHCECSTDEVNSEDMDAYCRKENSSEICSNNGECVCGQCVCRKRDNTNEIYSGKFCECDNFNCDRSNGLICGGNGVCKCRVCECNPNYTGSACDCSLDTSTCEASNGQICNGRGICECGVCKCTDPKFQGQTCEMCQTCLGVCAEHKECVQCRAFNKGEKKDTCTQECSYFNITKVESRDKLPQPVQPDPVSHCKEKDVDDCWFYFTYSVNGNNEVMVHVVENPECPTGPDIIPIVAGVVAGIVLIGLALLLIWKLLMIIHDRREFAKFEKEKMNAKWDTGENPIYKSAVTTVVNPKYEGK
Sequence of Integrin beta-1 (Homo sapiens) + Integrin alpha-4 (Homo sapiens) (P13612 whole entry, looked up): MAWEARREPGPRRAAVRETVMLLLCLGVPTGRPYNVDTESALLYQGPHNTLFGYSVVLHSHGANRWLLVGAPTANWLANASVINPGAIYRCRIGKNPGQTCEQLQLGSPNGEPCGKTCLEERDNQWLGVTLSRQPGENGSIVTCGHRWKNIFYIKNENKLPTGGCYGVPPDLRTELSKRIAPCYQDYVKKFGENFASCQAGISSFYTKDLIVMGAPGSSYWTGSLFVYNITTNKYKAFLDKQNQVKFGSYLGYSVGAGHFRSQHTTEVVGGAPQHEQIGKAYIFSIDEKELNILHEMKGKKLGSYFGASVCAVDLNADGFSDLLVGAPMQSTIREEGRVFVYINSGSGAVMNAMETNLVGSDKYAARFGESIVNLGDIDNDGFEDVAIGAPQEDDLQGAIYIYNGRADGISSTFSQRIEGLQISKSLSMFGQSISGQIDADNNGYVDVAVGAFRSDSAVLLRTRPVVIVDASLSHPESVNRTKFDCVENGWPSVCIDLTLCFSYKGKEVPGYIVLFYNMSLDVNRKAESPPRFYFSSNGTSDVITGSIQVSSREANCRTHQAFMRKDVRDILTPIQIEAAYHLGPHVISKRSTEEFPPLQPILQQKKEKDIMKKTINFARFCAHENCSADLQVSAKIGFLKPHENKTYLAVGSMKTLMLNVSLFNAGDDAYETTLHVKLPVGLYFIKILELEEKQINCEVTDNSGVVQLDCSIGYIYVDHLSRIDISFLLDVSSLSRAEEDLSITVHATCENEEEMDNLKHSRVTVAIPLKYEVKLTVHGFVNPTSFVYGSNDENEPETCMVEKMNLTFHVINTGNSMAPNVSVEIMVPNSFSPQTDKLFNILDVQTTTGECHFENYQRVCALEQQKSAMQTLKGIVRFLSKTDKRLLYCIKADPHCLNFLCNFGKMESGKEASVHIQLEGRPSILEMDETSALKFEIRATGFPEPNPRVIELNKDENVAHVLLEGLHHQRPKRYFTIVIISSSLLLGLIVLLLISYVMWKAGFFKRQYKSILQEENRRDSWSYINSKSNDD
Sequence of AP-2 complex subunit beta (Homo sapiens) (P63010 whole entry, looked up, the tested form may be a part, one chain of several): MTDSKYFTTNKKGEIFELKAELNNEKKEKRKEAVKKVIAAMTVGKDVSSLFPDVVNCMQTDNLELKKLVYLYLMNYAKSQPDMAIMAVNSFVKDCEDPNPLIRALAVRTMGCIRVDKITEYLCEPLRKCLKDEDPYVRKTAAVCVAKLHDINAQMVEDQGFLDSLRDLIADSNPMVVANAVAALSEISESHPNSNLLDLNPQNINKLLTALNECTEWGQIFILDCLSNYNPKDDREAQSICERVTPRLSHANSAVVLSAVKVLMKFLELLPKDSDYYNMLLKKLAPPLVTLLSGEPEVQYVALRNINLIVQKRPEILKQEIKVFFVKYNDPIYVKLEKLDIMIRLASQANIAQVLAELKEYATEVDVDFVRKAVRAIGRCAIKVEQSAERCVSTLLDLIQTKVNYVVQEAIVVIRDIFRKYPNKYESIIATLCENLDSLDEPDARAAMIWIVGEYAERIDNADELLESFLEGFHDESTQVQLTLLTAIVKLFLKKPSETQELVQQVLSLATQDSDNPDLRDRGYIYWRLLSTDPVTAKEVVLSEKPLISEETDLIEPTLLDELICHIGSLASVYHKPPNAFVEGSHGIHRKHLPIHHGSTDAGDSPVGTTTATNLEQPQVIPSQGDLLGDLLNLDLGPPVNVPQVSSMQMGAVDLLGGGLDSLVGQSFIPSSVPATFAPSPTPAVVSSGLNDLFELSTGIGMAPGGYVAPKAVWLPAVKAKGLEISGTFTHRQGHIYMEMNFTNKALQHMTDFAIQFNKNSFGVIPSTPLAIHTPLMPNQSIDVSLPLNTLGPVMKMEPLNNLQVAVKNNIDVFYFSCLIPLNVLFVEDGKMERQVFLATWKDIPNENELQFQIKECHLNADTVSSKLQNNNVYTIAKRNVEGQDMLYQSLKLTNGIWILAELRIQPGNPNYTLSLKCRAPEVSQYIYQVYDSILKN
Sequence of Beta-2 adrenergic receptor (Homo sapiens) (P07550 whole entry, looked up): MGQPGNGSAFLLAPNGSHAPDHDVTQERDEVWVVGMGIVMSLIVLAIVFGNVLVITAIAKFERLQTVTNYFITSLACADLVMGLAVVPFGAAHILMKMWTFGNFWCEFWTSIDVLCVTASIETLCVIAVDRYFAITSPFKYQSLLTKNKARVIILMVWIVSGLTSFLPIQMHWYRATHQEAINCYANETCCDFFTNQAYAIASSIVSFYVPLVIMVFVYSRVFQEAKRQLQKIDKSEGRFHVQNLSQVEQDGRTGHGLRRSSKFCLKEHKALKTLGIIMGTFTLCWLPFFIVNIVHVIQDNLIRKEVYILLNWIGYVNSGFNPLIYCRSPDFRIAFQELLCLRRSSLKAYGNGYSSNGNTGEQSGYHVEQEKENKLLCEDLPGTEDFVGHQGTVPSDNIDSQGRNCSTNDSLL

One may read the inhibition as the drop in the measured response relative to a control, in per cent. Regarding `C/C(CCc1oc2ccc(Cl)cc2c1-c1ccc(C)o1)=N\O`, the percent of DMSO control GFP in test [1] is 101% (inactive). For the same molecule, the GFP response vs DMSO was 103% (inactive) in [2] and 125% (inactive) in test [4]. Also, the percent response of DMSO control in test [3] is 103% (inactive). For the same molecule, in test [5], the GFP response, % of DMSO was 102% (inactive). This molecule yielded a double positive events in test [6] of 63.1%. Besides, the vesicle binding response in [6] is 157% (inactive). Also, the inhibition in test [7] is -16.4% (inactive); in test [11] it was 4.9% (inactive); in test [15], -3% (inactive). Also, in test [8], the superoxide response (% of plate) is 107% (inactive). The aptamer binding inhibition in test [9] is 0% (inactive). The response is -13% (inactive) in test [10] and 6.85% (inactive) in test [12]. Besides, the binding (% of control) in [13] was 111% (inactive). The efflux inhibition (fraction of control) in test [14] was 0 (inactive). Besides, the differentiation response in [16] was 9.79% (inactive).

On to `COc1cc(OC)c(-c2nc3cnccc3n2C)cc1OC`, for which the percent of DMSO control GFP in test [1] was 104% (inactive). In addition, the GFP response vs DMSO in [2] is 100% (inactive); in [4], 103% (inactive). In [3], the percent response of DMSO control is 115% (inactive). Moreover, the GFP response, % of DMSO in [5] is 102% (inactive). In addition, in [6], the double positive events came to 61.8%. Further, in [6], the vesicle binding response was 192% (inactive). For the same molecule, the inhibition in test [7] is -4.6% (inactive); in [11], -2.31% (inactive); in test [15] it was -11% (inactive). For the same molecule, the superoxide response (% of plate) in test [8] was 97% (inactive). In addition, the aptamer binding inhibition in test [9] is 0% (inactive). Besides, the response in test [10] was -4.1% (inactive); in test [12], 4.97% (inactive). Besides, the binding (% of control) in test [13] was 97.6% (inactive). The efflux inhibition (fraction of control) in test [14] was -0.01 (inactive). Further, the differentiation response in test [16] is 3.18% (inactive).

Turning to `Fc1ccccc1CNCCC(Cc1ccccc1)c1ccc2c(c1)OCO2` (centres undefined), the percent of DMSO control GFP in test [1] was 98.8% (inactive). Also, the GFP response vs DMSO was 107% (inactive) in test [2] and 90.2% (inactive) in [4]. In addition, the percent response of DMSO control in test [3] is 96% (inactive). For the same molecule, the GFP response, % of DMSO in test [5] was 94.9% (inactive). This molecule had a double positive events in test [6] of 63.8%. In addition, in test [6], the vesicle binding response was 99.6% (inactive). Further, the figures for the inhibition in test [7], in test [11] and in test [15] were 8.28% (inactive), 11.7% (inactive) and 4% (inactive), respectively. Moreover, the superoxide response (% of plate) in test [8] is 104% (inactive). In addition, the aptamer binding inhibition in test [9] is -1% (inactive). Moreover, the response was 14% (inactive) in test [10] and 1.06% (inactive) in test [12]. For the same molecule, the binding (% of control) in test [13] is 105% (inactive). For the same molecule, the efflux inhibition (fraction of control) in [14] was -0.22 (inactive). Further, the differentiation response in test [16] was -5.68% (inactive).

In the case of `COc1ccc(/C=C/C(=O)NC(=S)NN2CCCCC2c2cccnc2)cc1` (centres undefined), in [1], the percent of DMSO control GFP is 106% (inactive). Further, the GFP response vs DMSO in test [2] was 99.7% (inactive); in test [4] it was 107% (inactive). The percent response of DMSO control in test [3] was 102% (inactive). Further, the GFP response, % of DMSO in [5] is 109% (inactive). In test [6], this molecule came in with a double positive events of 66.3%. Moreover, the vesicle binding response in [6] is 199% (inactive). The inhibition in test [7] is -2.43% (inactive); in [11], 12.7% (inactive); in test [15], 2% (inactive). The superoxide response (% of plate) in [8] is 95.5% (inactive). The aptamer binding inhibition in test [9] is -3% (inactive). Moreover, the response in test [10] was -5.93% (inactive); in test [12] it was 0.36% (inactive). Besides, the binding (% of control) in [13] is 104% (inactive). Also, the efflux inhibition (fraction of control) in [14] is 0.33 (inactive). The differentiation response in test [16] was -4.57% (inactive).

`O=C(Cc1ccccc1[N+](=O)[O-])NCc1ccncc1`: in test [1], the percent of DMSO control GFP was 101% (inactive). For the same molecule, the figures for the GFP response vs DMSO in test [2] and in test [4] were 101% (inactive) and 97.4% (inactive), respectively. In addition, the percent response of DMSO control in test [3] was 101% (inactive). Also, the GFP response, % of DMSO in [5] is 97.4% (inactive). In addition, in test [6], the double positive events is 63.2%. Besides, the vesicle binding response in test [6] is 243% (inactive). In addition, the inhibition was 6.4% (inactive) in [7], -3.75% (inactive) in test [11] and 2% (inactive) in test [15]. In test [8], the superoxide response (% of plate) is 97.3% (inactive). For the same molecule, in [9], the aptamer binding inhibition was 7% (inactive). Besides, the response was -1.07% (inactive) in [10] and -1.46% (inactive) in test [12]. The binding (% of control) in test [13] was 98.2% (inactive). Further, the efflux inhibition (fraction of control) in test [14] was -0.03 (inactive). The differentiation response in [16] was -15.2% (inactive).

As to `COc1cccc2c1OCC1COc3c(c(=O)n(C)c(=O)n3C)C21` (centres undefined), in [1], the percent of DMSO control GFP was 101% (inactive). The GFP response vs DMSO in test [2] was 108% (inactive); in test [4], 130% (inactive). In addition, the percent response of DMSO control in test [3] is 99.6% (inactive). Further, the GFP response, % of DMSO in test [5] was 102% (inactive). The molecule also showed a double positive events in test [6] of 64.4%. In addition, the vesicle binding response in test [6] is 201% (inactive). For the same molecule, the results for the inhibition in test [7], in test [11] and in [15] were 14.6% (inactive), 59.9% (active) and 2% (inactive), respectively. Besides, in test [8], the superoxide response (% of plate) is 95% (inactive). The aptamer binding inhibition in [9] was -1% (inactive). The response in [10] is -9.55% (inactive); in test [12], -4.7% (inactive). Besides, the binding (% of control) in test [13] is 101% (inactive). Moreover, in test [14], the efflux inhibition (fraction of control) was 0.08 (inactive). In addition, in [16], the differentiation response is 13.6% (inactive).

On to `COc1ccc(-c2nc3c(=O)n(C)c(=O)[nH]c3n2CCc2ccccc2)cc1`, for which the percent of DMSO control GFP in test [1] is 111% (inactive). In addition, the GFP response vs DMSO in test [2] is 103% (inactive); in [4], 93.1% (inactive). Further, the percent response of DMSO control in [3] was 115% (inactive). Moreover, in [5], the GFP response, % of DMSO was 104% (inactive). In test [6], this molecule gave a double positive events of 64%. Further, the vesicle binding response in test [6] was 232% (inactive). Also, the values for the inhibition in test [7], in [11] and in test [15] were 13.2% (inactive), -0.08% (inactive) and 3% (inactive), respectively. The superoxide response (% of plate) in [8] was 107% (inactive). For the same molecule, the aptamer binding inhibition in [9] is 0% (inactive). For the same molecule, the values for the response in test [10] and in test [12] were 12.6% (inactive) and -6.09% (inactive), respectively. For the same molecule, in test [13], the binding (% of control) was 99.3% (inactive). Besides, the efflux inhibition (fraction of control) in test [14] is -0.13 (inactive). Also, the differentiation response in [16] is -23.2% (inactive).
